TEAD-YAP block: TEAD-YAP interaction inhibition; AID 1259422; 640,000 tested, 1.4% active; HEK-TIYL cells, TEAD-Gal4/YAP UAS-luciferase luminescence; inhibition, % at 9.12 µM; in the data active = inhibition above about 32%;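 note: 0% = median of test compound wells and 100% = reference inhibitor wells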
MITF inh: blocks human microphthalmia-associated transcription factor; AID 1259374; inhibition, % at 2.6 µM; AlphaScreen MITF homodimerization, bead proximity signal; 650,000 tested, 0.91% active; O75030; in the data active = inhibition above about 50%;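 note: 0% = vehicle wells with protein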
Target sequence (O75030 whole entry, looked up): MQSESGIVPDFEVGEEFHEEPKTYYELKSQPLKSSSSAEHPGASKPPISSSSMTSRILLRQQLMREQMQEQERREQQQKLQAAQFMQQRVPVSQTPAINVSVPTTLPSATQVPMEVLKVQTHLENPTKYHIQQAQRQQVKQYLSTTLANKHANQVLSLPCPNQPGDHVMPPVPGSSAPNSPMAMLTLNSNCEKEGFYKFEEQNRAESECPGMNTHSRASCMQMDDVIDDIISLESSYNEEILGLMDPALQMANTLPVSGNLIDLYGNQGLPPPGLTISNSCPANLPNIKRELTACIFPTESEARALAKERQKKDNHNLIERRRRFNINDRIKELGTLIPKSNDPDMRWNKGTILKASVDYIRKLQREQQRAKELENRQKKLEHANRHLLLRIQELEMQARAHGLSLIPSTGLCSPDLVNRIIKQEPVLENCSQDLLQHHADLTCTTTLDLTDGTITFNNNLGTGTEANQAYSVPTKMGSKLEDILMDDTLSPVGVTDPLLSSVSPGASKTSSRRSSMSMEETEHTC
GPR151 ag: activates the human receptor GPR151 | activation, % at 11.2 µM | 650,000 tested, 1% active | Q8TDV0 | PathHunter beta-arrestin GPR151 cells, luminescence; in the data active = activation above about 4.9%;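 note: 0% = median of compound wells and 100% = cells with positive control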
FBW7 activator: human FBW7 E3 ligase activation, primary screen; Q969H0; AlphaScreen FBW7–phospho-cyclin E peptide binding, activator screen; normalized activity (activation), % at 26.1 µM; 650,000 tested, 0.13% active; AID 1259310; in the data active = normalized activity above about 1.9%;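 note: purified mutant Fbw7 with reduced substrate affinity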
MITF inh conf: human MITF inhibition, confirmation | inhibition, % at 2.6 µM | shares compounds with MITF inh | AlphaScreen MITF homodimerization, biotin/His-MITF beads | 4,700 tested, 16% active | AID 1259372;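 active = inhibition above a cutoff derived from the DMSO control wells, cut at about 28% in these data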;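 note: 0% = MITF dimer wells with DMSO only; inhibitors lower the bead chemiluminescence by keeping MITF from dimerizing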
AS interf ctr: optically interferes with AlphaScreen signal; 4,700 tested, 7.6% active; AID 1259376; shares compounds with MITF inh; LysRS AlphaScreen counterscreen, signal interference, triplicate; inhibition, % at 2.6 µM;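 active = inhibition above a cutoff derived from the DMSO control wells, cut at about 30% in these data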
GPR151 confirm: confirmation of human GPR151 activators; shares compounds with GPR151 ag; GPR151 PathHunter beta-arrestin cells, luminescence, 90 min; % of EA-reagent control over plate median; activation, % at 11.2 µM; 6,700 tested, under 10 active; AID 1508609;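 active = mean percent activation across replicates above the confirmation screen cutoff of 4.91%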
GPR119 counter: activates human GPR119 in a GPR151 counter-screen | shares compounds with GPR151 ag | GPR119 PathHunter beta-arrestin cells, luminescence, 90 min; 0 = compound-well median, 100 = enzyme-acceptor control | activation, % at 11.2 µM | 6,700 tested, 0.3% active;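 active = mean percent activation in the counterscreen above 29.09%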;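 note: counterscreen on off-target GPR119 to flag nonselective hits from the GPR151 activator screen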
* = called active by the depositor; . = no result shown; ! = a repeat was not active. This is a sample that favours compounds with a hit; in the whole collection about 3.5% have one here.

SMILES | TEAD-YAP block | MITF inh | GPR151 ag | FBW7 activator | GPR151 confirm | GPR119 counter | others
CC1(C)Cc2ccccc2C2=[N+]1CCS2 | -8.8 | -16.3 | -0.8 | -0.2 | . | .
CC1=C(C(=O)OC(C)(C)C)C2(C(=O)N(C)c3ccccc32)C(C#N)=C(N)O1 (stereo not drawn) | -1.7 | 19.6 | -1.3 | 0.2 | . | .
CC1(C)C(C(=O)Nc2ccc(Br)cc2)C1(C)C | 5.0 | 11.4 | 1.6 | 0.1 | . | .
CN1C2CCC1CC(OC(=O)CNCc1cccs1)C2 (stereo not drawn) | -0.3 | 51.5* | 7.3* | 0.0 | 0.5 | 4.9 | MITF inh conf=7.1;AS interf ctr=13.6
COc1cc([C@@H]2c3cc4c(cc3[C@@H](O)[C@H]3COC(=O)[C@H]23)OCO4)cc(OC)c1O | -9.1 | 10.7 | 3.5 | 0.6 | . | .
CN1CCN(c2ccc(/C=C(\C#N)C(N)=O)cc2[N+](=O)[O-])CC1 | 0.2 | 16.4 | 17.1* | 0.2 | 1.3 | 4.7
COc1ccc(CN2CCN(Cc3cccc(OC)c3)CC2)cc1 | 2.1 | 63.5* | 2.2 | 0.0 | . | . | MITF inh conf=12.2;AS interf ctr=12.0
Cc1cccc(OP(N)(=O)Oc2cccc(C)c2)c1 | 3.4 | -2.1 | -1.0 | -0.1 | . | .
Cn1c(SCC(=O)Nc2ccc(C#N)c(Cl)c2)nnc1-c1ccccc1 | 6.6 | 7.6 | 0.9 | 0.0 | . | .
COc1cccc(/C=C/c2nc3ccccc3c(=O)n2-c2cccc(Cl)c2)c1OC | 5.6 | 2.5 | 1.0 | -0.1 | . | .
O=[N+]([O-])N=C1NCN(C2CCN(Cc3ccccc3)CC2)CN1 | -10.5 | -3.3 | 5.5* | 0.0 | 0.5 | 0.5
COc1ccc(CC(=O)N2CCN(Cc3nc(-c4ccc(Cl)cc4)cs3)CC2)cc1OC | 61.1* | 7.9 | 14.9* | 0.6 | -0.4 | 4.3
CC(=O)C(C)Oc1cc(C)cc2oc(=O)c3c(c12)CCCC3 (stereo not drawn) | 14.9 | 5.0 | 22.2* | 0.1 | -0.5 | 0.2
COc1cccc(C(c2c(O)[nH]c(=O)[nH]c2=O)N2CCCC(C)C2)c1OC (stereo not drawn) | 3.7 | 16.7 | 18.5* | -0.1 | -0.1 | 8.1
CCOC(=O)C1C2NC(=S)N(c3cccc(C)c3)C1(C)Oc1ccc(OC)cc12 (stereo not drawn) | 4.1 | 58.7* | -0.4 | -0.8 | . | . | MITF inh conf=49.6*;AS interf ctr=35.0*
O=C(COc1ccc(Cl)cc1)N1CCN(Cc2cccc(F)c2)CC1 | -0.7 | 68.3* | -0.3 | 0.1 | . | . | MITF inh conf=-1.9;AS interf ctr=2.3
c1ccc(C2CNCCO2)cc1 (stereo not drawn) | 4.9 | 3.4 | -0.5 | 0.2 | . | .
CC1(C(=O)OCC(=O)Nc2ccc(C#N)c(Cl)c2)CC1(Cl)Cl (stereo not drawn) | 4.8 | 3.8 | 2.5 | 0.1 | . | .
C=CCN(CC#CCOc1ccccc1OC)CC=C | -11.3 | 60.4* | 10.6* | 0.1 | 0.0 | -3.8 | MITF inh conf=7.1;AS interf ctr=12.3
C=CCN1C(=O)/C(=C\c2cc(Cl)c(O)c(OC)c2)C(=O)NC1=S | -1.9 | -7.9 | 1.3 | -0.1 | . | .
CCOc1ccc(Cl)cc1/C=C/[N+](=O)[O-] | 12.8 | -16.6 | -0.3 | -0.1 | . | .
O=C(Cc1ccsc1)N1CCCC(N2CCOCC2)C1 (stereo not drawn) | -2.2 | 10.7 | 5.8* | 0.1 | 0.4 | 4.0
CCc1ccc(N2C(=O)CC(=O)NC2=O)cc1 | 0.8 | 69.3* | -1.4 | 0.4 | . | . | MITF inh conf=7.5;AS interf ctr=15.1
CCOc1ccccc1N1CCN(Cc2cccnc2)CC1 | 5.5 | 39.7 | 5.5* | 0.2 | 0.1 | 11.1
C[N+]1(C)CCc2cc3c(cc2[C@H]1[C@@H]1OC(=O)c2c1ccc1c2OCO1)OCO3 | -3.8 | 19.5 | 4.1 | 0.9 | . | .
O=c1c(CN2CC=C(c3ccc(F)cc3)CC2)coc2ccccc12 | 18.0 | -6.9 | 1.8 | -0.1 | . | .
COc1cc2c(cc1O)[C@@H]1Cc3ccc(OC)c(O)c3CN1CC2 | 43.5* | 13.8 | 6.0* | -0.1 | 0.6 | -12.6
COCCn1c(C)cc(C=C(C#N)C#N)c1C | -2.5 | 6.3 | 0.3 | 0.0 | . | .
Cc1cc(C)[n+](-c2ccccc2)c2[nH]c(=O)[nH]c(=O)c12 | -5.1 | 8.1 | 1.8 | 0.9 | . | .
O=c1c(-c2ccccc2)coc2c(CN3CCCCC3)c(O)ccc12 | 7.6 | 3.2 | 5.1* | 0.1 | -0.6 | -7.8

Assay outcomes (PubChem)
